# Reference: the supplement of paper PMC12669032
# Unmarked numbers belong to inactive results.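 Rule for the calls: active = AUC reduced over 20% with Padj below 0.05 in at least 2 of 3 replicates; inactive = otherwise.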
# Tests used:
# Roseburia intestinalis = assay: growth AUC relative to DMSO control (median of replicates) (fraction); higher = more growth (less inhibition), active = hit call of the paper; conditions: 20 µM; 24 h
# Summary of the method: (§1)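 Three biological replicates, each grown on a separate day, were combined as a median for every value. In each, a gut bacterial monoculture in mGAM started at OD600 0.05 and grew anaerobically at 37 °C with 20 µM compound (1% DMSO), with OD600 read hourly over 24 h. Area under the growth curve was normalised against the plate median of solvent-only wells, or against row and column medians on the industrial chemical plate, after the minimum OD was set to 0.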
# Streptococcus salivarius = assay: as above; conditions: 20 µM; 24 h
# Summary of the method: as §1
Compound,growth AUC (Roseburia intestinalis),growth AUC (Streptococcus salivarius)
COC(=O)C(C)Oc1ccc(Oc2ccc(C(F)(F)F)cn2)cc1 (stereo not given),0.956,0.96
c1ccc2c(c1)-c1cccc3c1c-2cc1ccccc13,0.998,1.03
Cc1cccc(C)c1N(CCSCC(O)C(=O)[O-])C(=O)CO.[Na+] (stereo not given),1.02,0.97
CC(C)(c1cc(Br)c(O)c(Br)c1)c1cc(Br)c(O)c(Br)c1,0.0954 (active),0.144 (active)
COc1nc(NC(=O)NS(=O)(=O)c2ccccc2C(F)(F)F)nc(C(F)(F)F)n1,0.993,1.02
CCNc1nc(NC(C)(C)C)nc(OC)n1,1.05,1
CCC(C)c1cc([N+](=O)[O-])cc([N+](=O)[O-])c1OC(=O)OC(C)C (stereo not given),0.692 (active),0.901
CCCCOC(=O)COc1ccc(Cl)cc1Cl,1.04,1.01
CCOc1ccc2c(c1)C(C)=CC(C)(C)N2,1.04,1.06
CNC(=O)/C(=N/OC)c1ccccc1CO/N=C(C)/C(=N/OC)C(/C)=N/OC,1.01,1.01
Nc1ccc(O)cc1,1.01,0.947
CCc1nc2ncnn2c(N)c1CCCCCC(=O)O.Cl,0.955,1.02
C[C@@]1(c2ccccc2)NC(=O)N(Nc2ccccc2)C1=O,0.958,1.02
C/C=C/C(=O)Oc1c(C(C)CCCCCC)cc([N+](=O)[O-])cc1[N+](=O)[O-] (mixture of isomers),0.809,0.301 (active)
CCOC(=O)c1cnn(C)c1S(=O)(=O)NC(=O)Nc1nc(OC)cc(OC)n1,1.08,1.01
CC(C)(C)C(=O)C(Oc1ccc(Cl)cc1)n1ccnc1 (stereo not given),0.9,0.963
O=C(Nc1ccc(F)cc1-c1ccc(Cl)c(Cl)c1)c1cn[nH]c1C(F)F,0.892,0.945
CC(=O)Nc1cc(NS(=O)(=O)C(F)(F)F)c(C)cc1C,1.02,1
COc1cc(OC)nc(NC(=O)NS(=O)(=O)c2c(-c3nnn(C)n3)cnn2C)n1,0.948,0.953
COc1cccc(N(C)C(=S)Oc2cccc(C(C)(C)C)c2)n1,0.984,0.967
CCCCCCCCCCCC[N+](C)(C)Cc1ccc(CC)cc1.[Cl-],0.0285 (active),1.03
NS(=O)(=O)[O-].[NH4+],1.06,1.01
O=C1NC(=O)c2ccccc21,1.11,1
Cc1nc(C(F)(F)F)c(C(=O)Nc2c(Br)cc(OC(F)(F)F)cc2Br)s1,1.08,0.972
CCN(CC)C(=O)SCc1ccccc1Cl,1.01,1.02

Compound,growth AUC (Roseburia intestinalis),growth AUC (Streptococcus salivarius)
CCOCN(C(=O)C(=O)O)c1c(C)cccc1CC,0.996,1.04
CN(C)C(=O)c1cccnc1S(N)(=O)=O,1.03,0.978
CCC([O-])=C1C(=O)CC(C(=O)[O-])CC1=O.[Ca+2] (stereo not given),1.12,0.917
CCC/C(=N\OCC)C1=C(O)CC(C2CCCSC2)CC1=O (stereo not given),0.937,0.974
CSc1nnc(C(C)(C)C)c(=O)n1/N=C/C(C)C,1.07,1
CC(C)c1cc(Oc2ccccc2)cc(C(C)C)c1NC(=S)NC(C)(C)C,0.926,0.992
O.O=C(Nc1ccc([N+](=O)[O-])cc1Cl)c1cc(Cl)ccc1O,0.869,0.085 (active)
COc1nc(C)nc(NC(=O)NS(=O)(=O)c2ccccc2OCCCl)n1,1,0.992
C=CCO/N=C(\CCC)C1=C([O-])CC(C)(C)C(C(=O)OC)C1=O.[Na+] (stereo not given),0.982,1.02
CC(C)N(C)S(=O)(=O)NC(=O)c1cc(-n2c(=O)cc(C(F)(F)F)[nH]c2=O)c(F)cc1Cl,0.987,1.01
c1ccc(CNc2ncnc3nc[nH]c23)cc1,0.962,1.04
CC(C)([CH2][Sn]([CH2]C(C)(C)c1ccccc1)([CH2]C(C)(C)c1ccccc1)[O][Sn]([CH2]C(C)(C)c1ccccc1)([CH2]C(C)(C)c1ccccc1)[CH2]C(C)(C)c1ccccc1)c1ccccc1,1.02,0.972
c1ccc2c(c1)ccc1ccccc12,0.993,0.997
COC(=O)C(C)Oc1ccc(Cl)cc1Cl (stereo not given),0.979,0.991
CCOC(=O)[C@@H](C)Oc1ccc(Oc2cnc3cc(Cl)ccc3n2)cc1,1.01,1.04
CC(C)OC(=O)[C@@H](C)N(C(=O)c1ccccc1)c1ccc(F)c(Cl)c1,0.999,1
COc1cc(OC)nc(NC(=O)NS(=O)(=O)N(C)S(C)(=O)=O)n1,0.99,1.02
COc1c(Cl)ccc(Cl)c1C(=O)O,0.976,1.03
Clc1ccc(CSc2ccc(Cl)cc2)cc1,0.965,1.01
c1ccc2[nH]c(-c3cscn3)nc2c1,0.998,0.937
O=C(O)COc1cc(N2C(=O)C3=C(CCCC3)C2=O)c(F)cc1Cl,0.987,0.977
CCc1cccc(C)c1N(COC(C)C)C(=O)CCl,1.01,1.01
COC(=O)c1csc(C)c1S(=O)(=O)NC(=O)n1nc(OC)n(C)c1=O,0.974,0.931
CCC/C(=N\OCC(C)Oc1ccc(Cl)cc1)C1=C(O)CC(C2CCCSC2)CC1=O (stereo not given),1.02,0.94
CCc1cc(C(=O)O)cc(CC)c1C1C(=O)N2CCOCCN2C1=O,0.952,1

Compound,growth AUC (Roseburia intestinalis),growth AUC (Streptococcus salivarius)
CC(C)(CO)C(O)(CCc1ccc(Cl)cc1)Cn1cncn1 (stereo not given),0.935,0.987
O=c1cccc2n1CCn1c-2cccc1=O,0.991,1.02
ClC(COCC(Cl)C(Cl)(Cl)Cl)C(Cl)(Cl)Cl (stereo not given),1.01,1.02
CCOC(=O)CSc1nc(C(C)(C)C)nn1C(=O)N(C)C,0.913,0.957
CC(C)NS(=O)(=O)NC(=O)c1cc(-n2c(=O)cc(C(F)(F)F)[nH]c2=O)c(F)cc1Cl,1,1
CN(C(=O)NC(C)(C)c1ccccc1)c1ccccc1,1.02,0.933
CCOC(=O)C(C)Oc1ccc(Oc2cnc3cc(Cl)ccc3n2)cc1 (stereo not given),1.02,1.05
Cc1c(C(=O)c2c[nH]n(C)c2=O)ccc(S(C)(=O)=O)c1C1=NOCC1,0.987,1.01
C#CCN(C)c1c(C#N)cnn1-c1nn2c(c1Cl)CCCC2,1.02,1.03
C=O,1.1,1
O=[N+]([O-])c1ccc2c(c1)Cc1ccccc1-2,1.01,0.988
Nc1cc(Cl)nc(C(=O)O)c1Cl,1.01,1.03
CCNc1nc(Cl)nc(N(CC)CC)n1,1.01,1.02
N#Cc1ccccc1NC(=O)c1snc(Cl)c1Cl,0.992,0.991
C=C1C[C@]23C[C@@]1(O)CC[C@H]2[C@@]12C=C[C@H](O)[C@@](C)(C(=O)O1)[C@H]2[C@@H]3C(=O)O,0.881,0.904
c1ccc2cc3c(ccc4ccccc43)cc2c1,1.01,0.962
COC(=O)C(Cl)Cc1ccc(Cl)cc1 (stereo not given),0.965,0.93
COc1cc(OC)nc(NC(=O)NS(=O)(=O)c2c(Cl)nc3ccccn23)n1,1,1.05
COC(=O)c1ccc(C)cc1C1=NC(C)(C(C)C)C(=O)N1 (racemic),0.934,0.97
CCCCCCCC/C=C\CCCCCCCCCCCCC,1.07,1.03
CC(C)N(C(=O)C(=O)O)c1ccc(F)cc1,0.998,1.05
Cc1cc(C)cc(O)c1,1.03,1.03
Cn1cc(C(=O)Nc2ccc(F)cc2-c2ccc(Cl)c(Cl)c2)c(C(F)F)n1,0.989,0.897
CCSC(=O)N(CC)CC,1.06,0.954
CC(C)C1C2CCC1c1c(NC(=O)c3cn(C)nc3C(F)F)cccc12 (stereo not given),0.861,0.927
